Drawing on publication PMC5540273 (PLoS ONE, 2017), this text covers Kd for twelve molecules.

One assay has as its system T1, PIP5K2C.
T1 construct: gene PIP4K2C

The next assay relates to T2, PIK4CB.
T2 construct: gene PI4KB

pKd: −log10 of the molar value. Some results are limits rather than exact numbers.
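Note: kd values determined as follow-up on hits from a single-replicate KINOMEscan panel screen.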

Regarding `C[C@@H]1CC[C@H](C(=O)NC2CCCCC2)CN1c1cc(-c2ccc3c(N)n[nH]c3c2)nc(N)n1` [GSK2291363], the negative logarithm of the Kd (pKd) (in general, the negative decadic logarithm of the Kd, by convention in mol/L) in the assay with PIP5K1A is 6.36.
In the assay on PRKCD, `FC(F)(F)c1ccc(-c2ncn(CCCN3CCOCC3)c2-c2ccncc2)cc1` [SB-217780] gave a pKd of less than 5.00.
The molecule `CCS(=O)c1ccc(-c2coc3ccc(-c4nnc(C)o4)cc23)cc1` (centres unmarked) had a pKd in the assay on PIP5K2C of 7.07.
As to `Cc1cccc(-c2nc(Nc3ccc4c(cnn4C)c3)c3ccccc3n2)n1` [GW876731], the pKd in the assay on PIKFYVE was 6.42.
With `COc1cc2ncn(-c3cc(OCc4ccncc4Br)c(C(N)=O)s3)c2cc1OC` [GW854278], the pKd is 6.21 with PIP5K1C; 6.48 in the assay on PIP5K2C; 8.96 in the assay with PLK1; 8.85 in the assay with PLK2; 8.03 with PLK3.
Take `Cc1ccccc1COc1cc(-n2cnc3cc(Cl)ccc32)sc1C(N)=O` [GW813349]: the values for the pKd with PLK1, in the assay on PLK2 and in the assay with PLK3 were 7.72, 7.17 and 7.00, respectively.
In the same order, the values of `COc1cc2ncn(-c3cc(OCc4ccc(S(C)(=O)=O)cc4)c(C(N)=O)s3)c2cc1OC` [GW869979] are 7.85, 8.23 and 7.00.
With `COc1cc2ncn(-c3cc(OCc4ccncc4)c(C(N)=O)s3)c2cc1OC` [GSK336313], the negative-log Kd (pKd) was 6.96 in the assay on PLK1 and 7.39 in the assay on PLK2.
As to `COc1cc2ncn(-c3cc(OCCCc4ccccc4)c(C(N)=O)s3)c2cc1OC` [GSK205189], the negative logarithm of the Kd (pKd) is 7.47 in the assay on PLK2 and 6.92 with PLK3.
As to `COc1ccc(-c2cc3c(C)nc(N)nc3n([C@H]3CC[C@H](O)CC3)c2=O)cn1`, the pKd in the assay on PIK3CG was 9.49; with PIK4CB, 7.60.
As to `COc1ccc(-c2cc3c(C)nc(N)nc3n([C@H]3CC[C@H](OCCO)CC3)c2=O)cn1`, in the assay on PIK4CB, the pKd was 7.34.
Turning to `COc1cc(Nc2nccc(N3CCC(NC(=O)C4COc5ccccc5O4)C3)n2)cc(OC)c1OC` (centres unmarked) [GSK1379761], in the assay on PIP5K2C, the pKd was 6.17.
